In PubChem BioAssay (NCI) one finds growth data, which are given here for 8 compounds.

Test systems include NCI-H23 lung; NCI-H226 lung; NCI-H322M lung; HOP-62 NSCLC; NCI-H460 lung; HOP-92 NSCLC; NCI-H522 lung; A549/ATCC NSCLC; 786-0 renal; COLO 205 colon; DU-145 prostate; K-562 leukemia; MALME-3M melanoma; MDA-MB-231 breast; RXF 393 renal; SF-268 CNS; SF-295 CNS; SF-539 CNS; UACC-257 melanoma; M14 melanoma.
What all share (experiment): NCI-60 one-dose screen, 48 h (100 = growth as untreated, 0 = no growth, -100 = all killed)
Common to all, as to conditions: 10 µM unless noted

Values joined by “and” are separate entries in the source; they are usually repeats but may differ in a detail not shown here. Equal entries are not always repeated. The panel holds about 83,000 compounds, 20% with a hit somewhere; the sample as a whole holds those more often.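 Treatment: one concentration, 48 hours, 96-well format. Scoring: percent growth, with anything below 10 considered active.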 Unmarked numbers belong to inactive results. Active and inactive are the calls of the source.

As to `Nc1ncc(-c2ccc3ncnc(NCc4ccccc4)c3c2)cn1`, the growth in the assay with NCI-H23 lung was 55.4%; with NCI-H226 lung, 33.9%; in the assay on NCI-H322M lung, 8.77% (active); with HOP-62 NSCLC, 35.7%; with NCI-H460 lung, 44.7%; with HOP-92 NSCLC it was 8.86% (active). The growth in the assay on NCI-H522 lung is 23.8%; in the assay on A549/ATCC NSCLC it was 41.3%; in the assay with 786-0 renal, 31.3%; in the assay on COLO 205 colon it was 69.3%; with DU-145 prostate, 23.7%; with K-562 leukemia it was 67.6%. Besides, the growth in the assay on MALME-3M melanoma is 38%; with MDA-MB-231 breast, 39.8%; in the assay with RXF 393 renal, 8.82% (active); in the assay on SF-268 CNS, 44.8%; in the assay with SF-295 CNS, 47.4%; with SF-539 CNS it was 44.3%. Further, the growth was 85.1% in the assay with UACC-257 melanoma and 65.6% in the assay with M14 melanoma.
Consider `N#Cc1nc(-c2ccc(Cl)cc2)oc1N1CCC(S(=O)(=O)N2CCOCC2)CC1`, for which the growth is 96.5% in the assay on NCI-H23 lung; 94.6% with NCI-H226 lung; 92.2% in the assay on NCI-H322M lung; 94.6% in the assay on HOP-62 NSCLC; 103% in the assay with NCI-H460 lung; 100% in the assay on HOP-92 NSCLC. The growth is 87.2% in the assay on NCI-H522 lung; 99.9% in the assay with A549/ATCC NSCLC; 93.5% in the assay with 786-0 renal; 116% in the assay with COLO 205 colon; 105% in the assay on DU-145 prostate; 101% in the assay with K-562 leukemia. In addition, the growth in the assay on MALME-3M melanoma was 99.2%; in the assay on MDA-MB-231 breast, 94.7%; with RXF 393 renal, 99.8%; in the assay with SF-268 CNS, 96.6%; in the assay on SF-295 CNS it was 102%; in the assay with SF-539 CNS, 93.6%. Besides, the growth with UACC-257 melanoma is 108%; with M14 melanoma it was 107%.
Regarding `Cc1ccc2c(n1)C(=O)C(Cl)=C(Nc1ccc(C#N)cc1)C2=O`, the growth with NCI-H23 lung was 92.3%; in the assay on NCI-H226 lung, 98.3%; in the assay on NCI-H322M lung, 109%; with HOP-62 NSCLC it was 115%; in the assay with NCI-H460 lung, 100%; in the assay on HOP-92 NSCLC, 126%. The growth is 52.4% with NCI-H522 lung; 106% with A549/ATCC NSCLC; 80.4% in the assay with 786-0 renal; 79.6% in the assay on COLO 205 colon; 112% with DU-145 prostate; 5.72% (active) in the assay with K-562 leukemia. Besides, the growth with MALME-3M melanoma was 27%; with MDA-MB-231 breast, 92.3%; in the assay on RXF 393 renal it was 92.1%; in the assay with SF-268 CNS, 97%; in the assay on SF-295 CNS, 118%; with SF-539 CNS, 100%. Besides, the growth was 74.8% in the assay with UACC-257 melanoma and 86.2% in the assay with M14 melanoma.
For the compound `O=C(/C=C/c1cccc(C(F)(F)F)c1)Nc1cccc(C(F)(F)F)c1`, the growth in the assay with NCI-H23 lung is 33.1%; in the assay on NCI-H226 lung, 64.2%; with NCI-H322M lung it was 79.9%; with HOP-62 NSCLC, 58.4%; in the assay with NCI-H460 lung it was 13.9%; in the assay with HOP-92 NSCLC, 7.77% (active). Further, the growth is 33.8% in the assay with NCI-H522 lung; 39% in the assay on A549/ATCC NSCLC; 76.4% with 786-0 renal; 38.4% with COLO 205 colon; 30.1% in the assay with DU-145 prostate; 23.2% in the assay with K-562 leukemia. The growth in the assay on MALME-3M melanoma is 84.7%; in the assay on MDA-MB-231 breast, 108%; with RXF 393 renal it was 88.7%; in the assay on SF-268 CNS, 70.7%; with SF-295 CNS, 10.5%; in the assay on SF-539 CNS, 97.1%. Moreover, the growth with UACC-257 melanoma was 87.5%; in the assay with M14 melanoma, 56.8%.
For the compound `COc1cc(-c2nc(-c3ccccc3)[nH]c2-c2ccnc(NCCCNS(=O)(=O)c3ccc(C(F)(F)F)cc3)n2)ccc1Cl`, the growth with NCI-H23 lung is 30.8% and 57%; in the assay on NCI-H226 lung it was 36.2% and 51.7%; with NCI-H322M lung, 82.2% and 76.4%; in the assay with HOP-62 NSCLC it was 88.3% and 55.4%; in the assay on NCI-H460 lung, 14.3% and 26.7%; in the assay on HOP-92 NSCLC, 41.3% and 49.4%. For the same compound, the growth was 60.6% and 26.8% with NCI-H522 lung; 31% and 29.3% in the assay on A549/ATCC NSCLC; 33.3% and 35.6% in the assay with 786-0 renal; 48.8% and 11.1% in the assay with COLO 205 colon; 52.6% and 59.5% in the assay with DU-145 prostate; 18% and 23.5% in the assay with K-562 leukemia. Further, the growth in the assay on MALME-3M melanoma was 102% and 62.4%; in the assay on MDA-MB-231 breast it was 57% and 55.8%; in the assay with RXF 393 renal, 18.5% and 16.3%; in the assay on SF-268 CNS, 37.9% and 49%; in the assay with SF-295 CNS it was 13.4% and 22.6%; in the assay on SF-539 CNS, 65.6% and 55.5%. The growth in the assay on UACC-257 melanoma is 64.2% and 51.2%; with M14 melanoma, 18.7%.
Regarding `CCC(=C(c1ccc(OCCN(C)C)cc1)c1ccc(OCCN(C)C)cc1)c1ccc(Cl)cc1`, the growth was 21.9% in the assay on NCI-H23 lung; 21.7% in the assay on NCI-H226 lung; 5.04% (active) in the assay with NCI-H322M lung; -65.7% (active) with HOP-62 NSCLC; -64.8% (active) in the assay on NCI-H460 lung; -5.13% (active) in the assay with HOP-92 NSCLC. The growth in the assay on NCI-H522 lung is -48.3% (active); with A549/ATCC NSCLC, -72.3% (active); in the assay on 786-0 renal, -80.7% (active); in the assay on COLO 205 colon, -67.3% (active); in the assay with DU-145 prostate, -28.8% (active); with K-562 leukemia it was -16.7% (active). For the same compound, the growth is -83.7% (active) in the assay on MALME-3M melanoma; -79.5% (active) in the assay on MDA-MB-231 breast; -85.4% (active) with RXF 393 renal; -37.1% (active) in the assay on SF-268 CNS; -72.2% (active) with SF-295 CNS; -82.8% (active) in the assay on SF-539 CNS. In addition, the growth with UACC-257 melanoma is -69.8% (active); in the assay with M14 melanoma, -66.3% (active).
Turning to `O=C(CSc1nc2ccccc2c(=O)n1-c1ccccc1)N/N=C/c1ccc(Oc2ccc(Cl)cc2)cc1`, the growth was 39.1% with NCI-H23 lung; 72.1% in the assay on NCI-H226 lung; 84.5% with NCI-H322M lung; 59.1% with HOP-62 NSCLC; 32.1% in the assay with NCI-H460 lung; 66.7% in the assay with HOP-92 NSCLC. Further, the growth in the assay on NCI-H522 lung was 49.6%; in the assay on A549/ATCC NSCLC it was 41.7%; with 786-0 renal it was 53.2%; with COLO 205 colon, 49.2%; with DU-145 prostate, 38.4%; in the assay on K-562 leukemia, 61.2%. The growth was 51.3% in the assay on MALME-3M melanoma; 49.2% with MDA-MB-231 breast; 42% with RXF 393 renal; 87.1% in the assay on SF-268 CNS; 83.8% in the assay on SF-295 CNS; 68.5% with SF-539 CNS. The figures for the growth in the assay on UACC-257 melanoma and in the assay with M14 melanoma were 96.9% and 48.8%, respectively.
Take `Cc1ccc(/C(N)=N/C(N)=N/c2nc3ccccc3s2)cc1`: the growth is 48.9% in the assay with NCI-H23 lung; 63.2% with NCI-H226 lung; 91.3% with NCI-H322M lung; -42.4% (active) in the assay with HOP-62 NSCLC; 75.7% in the assay with NCI-H460 lung; 122% in the assay on HOP-92 NSCLC. Also, the growth was 100% with NCI-H522 lung; 19.6% with A549/ATCC NSCLC; 109% with 786-0 renal; 120% with COLO 205 colon; 96.5% in the assay with DU-145 prostate; 82.5% in the assay with K-562 leukemia. For the same compound, the growth with MALME-3M melanoma is 110%; in the assay with MDA-MB-231 breast it was 89.9%; in the assay with RXF 393 renal it was 103%; in the assay with SF-268 CNS, 103%; in the assay with SF-295 CNS, 32.9%; in the assay with SF-539 CNS it was 108%. Besides, the growth in the assay on UACC-257 melanoma was 111%; with M14 melanoma it was 107%.
